Assay results from PubChem BioAssay AID1159580 (chemical genetic matrix, 2015).
Screen size: about 5,500 compounds; about 2,000 (36%) were called active. Inconclusive results (about 18%) are left out. Rule as the data show it: active = normalized growth mostly below about 0.91 (no sharp cut-off); inconclusive = no clear call, values can overlap the other calls; inactive = mostly above about 0.92. Some of the results follow.

Experiment: chemical genetic growth profiling, strain panel (AID 1159580);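 also: tested at 20 µM; growth read once vehicle control cultures reached saturation at 30 °C; 1 = growth at the plate median or of vehicle wells; lower values mean less growth of the strain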
Conditions: S. cerevisiae deletion strains, growth OD
[1] = locus YCL061C, strain MRC1, stronger effect = lower value
[2] = locus YHR030C, strain SLT2, stronger effect = lower value
[3] = locus YJL187C, strain SWE1, stronger effect = lower value

Measured: normalized growth

Cc1onc(-c2ccccc2Cl)c1C(=O)N1CCCN2C(=O)c3ccccc3C21 (centres undefined)
inactive: locus YAL013W, strain DEP1, stronger effect = lower value 1 | locus YBR229C, strain ROT2, stronger effect = lower value 0.989 | [1] 0.985 | locus YDL101C, strain DUN1, stronger effect = lower value 0.963 | locus YDR150W, strain NUM1, stronger effect = lower value 0.971 | locus YEL061C, strain CIN8, stronger effect = lower value 1.01 | locus YGR078C, strain PAC10, stronger effect = lower value 0.994 | [2] 0.942 | locus YHR087W, strain rtc3, stronger effect = lower value 0.987 | [3] 1.01 | locus YJR043C, strain POL32, stronger effect = lower value 0.968 | locus YJR075W, strain HOC1, stronger effect = lower value 1.03 | locus YKL190W, strain CNB1, stronger effect = lower value 1 | locus YLR039C, strain RIC1, stronger effect = lower value 0.995 | locus YLR058C, strain SHM2 (second series), stronger effect = lower value 0.985 | locus YLR085C, strain ARP6, stronger effect = lower value 1.01 | locus YLR262C, strain YPT6, stronger effect = lower value 0.995 | locus YML094W, strain GIM5, stronger effect = lower value 1 | locus YMR219W, strain ESC1, stronger effect = lower value 1.01 | locus YMR263W, strain SAP30, stronger effect = lower value 0.999 | locus YMR307W, strain GAS1, stronger effect = lower value 0.992 | locus YNL128W, strain TEP1, stronger effect = lower value 0.991 | locus YNL153C, strain GIM3, stronger effect = lower value 0.972 | locus YNL298W, strain CLA4 (second series), stronger effect = lower value 0.998 | locus YNL322C, strain KRE1, stronger effect = lower value 1 | locus YNR030W, strain Alg12, stronger effect = lower value 0.993 | locus YPL055C, strain LGE1, stronger effect = lower value 1.01 | locus YPL241C, strain CIN2, stronger effect = lower value 0.987 | locus YPR135W, strain CTF4, stronger effect = lower value 0.931

CCCCC(=O)O[C@]1(C(=O)CO)CCC2C3CCC4=CC(=O)CC[C@]4(C)C3[C@@H](O)C[C@@]21C (some centres undefined)
inactive: locus YAL021C, strain ccr4, stronger effect = lower value 0.974 | locus YAL026C, strain drs2, stronger effect = lower value 0.982 | locus YAL030W, strain snc1, stronger effect = lower value 0.976 | locus YBL061C, strain skt5, stronger effect = lower value 0.988 | locus YBR009C, strain hhf1, stronger effect = lower value 0.985 | locus YBR023C, strain chs3, stronger effect = lower value 0.987 | locus YBR171W, strain sec66, stronger effect = lower value 0.976 | locus YBR231C, strain swc5, stronger effect = lower value 0.979 | locus YBR279W, strain paf1, stronger effect = lower value 0.989 | locus YCL011C, strain gbp2, stronger effect = lower value 0.963 | locus YCL016C, strain dcc1, stronger effect = lower value 0.981 | [1] 0.983 | locus YCL069W, strain vba3, stronger effect = lower value 0.985 | locus YCR088W, strain abp1, stronger effect = lower value 0.991 | locus YDL005C, strain med2, stronger effect = lower value 0.979 | locus YDL040C, strain nat1, stronger effect = lower value 0.981 | locus YDR001C, strain nth1, stronger effect = lower value 0.987 | locus YDR069C, strain doa4, stronger effect = lower value 0.973 | locus YDR137W, strain rgp1, stronger effect = lower value 0.939 | locus YDR159W, strain sac3, stronger effect = lower value 0.97 | locus YDR195W, strain ref2 0.933 | locus YDR297W, strain sur2, stronger effect = lower value 0.981 | locus YDR334W, strain swr1, stronger effect = lower value 0.947 | locus YDR335W, strain msn5, stronger effect = lower value 0.975 | locus YDR392W, strain spt3, stronger effect = lower value 0.968 | locus YEL003W, strain gim4, stronger effect = lower value 0.997 | locus YEL037C, strain rad23, stronger effect = lower value 0.97 | locus YEL061C, strain CIN8 (second series), stronger effect = lower value 0.98 | locus YER015W, strain faa2, stronger effect = lower value 0.972 | locus YER016W, strain bim1, stronger effect = lower value 0.974 | locus YER111C, strain swi4, stronger effect = lower value 0.981 | locus YER155C, strain BEM2 (second series), stronger effect = lower value 0.981 | locus YFR010W, strain ubp6, stronger effect = lower value 0.957 | locus YGL167C, strain pmr1, stronger effect = lower value 0.976 | locus YGL173C, strain kem1, stronger effect = lower value 0.964 | locus YGL227W, strain vid30, stronger effect = lower value 0.984 | locus YGL240W, strain doc1, stronger effect = lower value 0.973 | locus YGL253W, strain hxk2, stronger effect = lower value 0.976 | locus YHR013C, strain ard1, stronger effect = lower value 0.972 | locus YHR027C, strain rpn1, stronger effect = lower value 0.974 | [2] 0.987 | locus YHR079C, strain IRE1, stronger effect = lower value 0.994 | locus YHR142W, strain chs7, stronger effect = lower value 0.941 | locus YJL092W, strain hpr5, stronger effect = lower value 0.984 | locus YJL095W, strain BCK1 (second series), stronger effect = lower value 0.976 | locus YJL095W, strain BCK1, stronger effect = lower value 0.998 | locus YJL115W, strain asf1, stronger effect = lower value 0.952 | locus YJL129C, strain trk1, stronger effect = lower value 0.954 | locus YJL154C, strain vps35, stronger effect = lower value 0.982 | locus YJL164C, strain tpk1, stronger effect = lower value 0.984 | locus YJL166W, strain qcr8, stronger effect = lower value 0.985 | [3] 0.992 | locus YJR066W, strain TOR1, stronger effect = lower value 0.943 | locus YKL160W, strain elf1, stronger effect = lower value 0.983 | locus YKR026C, strain gcn3, stronger effect = lower value 0.969 | locus YKR091W, strain srl3, stronger effect = lower value 0.98 | locus YLL001W, strain dnm1, stronger effect = lower value 0.96 | locus YLL026W, stronger effect = lower value 0.975 | locus YLL041C, strain sdh2, stronger effect = lower value 0.979 | locus YLR027C, strain aat2, stronger effect = lower value 0.978 | locus YLR113W, strain HOG1, stronger effect = lower value 0.986 | locus YLR221C, strain rsa3, stronger effect = lower value 0.988 | locus YLR258W, strain gsy2, stronger effect = lower value 0.989 | locus YLR262C, strain YPT6 (second series), stronger effect = lower value 0.966 | locus YLR320W, strain mms22, stronger effect = lower value 0.977 | locus YLR342W, strain FKS1, stronger effect = lower value 0.981 | locus YLR357W, strain rsc2, stronger effect = lower value 0.971 | locus YLR370C, strain arc18, stronger effect = lower value 0.981 | locus YLR384C, strain iki3, stronger effect = lower value 0.979 | locus YML120C, strain ndi1, stronger effect = lower value 0.973 | locus YMR058W, strain fet3, stronger effect = lower value 0.974 | locus YMR125W, strain sto1, stronger effect = lower value 0.961 | locus YMR129W, stronger effect = lower value 0.979 | locus YMR205C, strain PFK2, stronger effect = lower value 0.997 | locus YMR231W, strain pep5, stronger effect = lower value 0.98 | locus YNL071W, strain lat1, stronger effect = lower value 0.979 | locus YNL183C, strain NPR1, stronger effect = lower value 0.942 | locus YNL209W, strain ssb2, stronger effect = lower value 0.98 | locus YNL248C, strain rpa49, stronger effect = lower value 0.946 | locus YNL322C, strain KRE1 (second series), stronger effect = lower value 0.959 | locus YNR049C, strain mso1, stronger effect = lower value 0.98 | locus YOR001W, strain rrp6, stronger effect = lower value 0.98 | locus YOR070C, strain gyp1, stronger effect = lower value 0.994 | locus YOR080W, strain dia2, stronger effect = lower value 0.975 | locus YOR083W, strain WHI5, stronger effect = lower value 0.98 | locus YOR106W, strain vam3, stronger effect = lower value 0.977 | locus YOR231W, strain MKK1, stronger effect = lower value 0.976 | locus YOR265W, strain rbl2, stronger effect = lower value 0.977 | locus YOR270C, strain vph1, stronger effect = lower value 0.869 | locus YOR290C, strain snf2, stronger effect = lower value 0.991 | locus YPL051W, strain arl3, stronger effect = lower value 1 | locus YPL078C, strain atp4, stronger effect = lower value 0.971 | locus YPL106C, strain sse1, stronger effect = lower value 0.957 | locus YPL240C, strain hsp82, stronger effect = lower value 0.972 | locus YPL256C, strain CLN2, stronger effect = lower value 0.972
